Legend:
Type in all cases: functional
Plasmodium falciparum [1] = test: GSK_TCMDC: Inhibition of Plasmodium falciparum 3D7 in whole red blood cells, using parasite LDH activity as an index of growth. Test compounds present at 2uM
Plasmodium falciparum [2] = test: GSK_TCMDC: Inhibition of Plasmodium falciparum Dd2 in whole red blood cells, using parasite LDH activity as an index of growth. Test compounds present at 2uM
HepG2 = test: GSK_TCMDC: Percent inhibition of human HepG2 cell line. Test compounds present at 10uM.

Question: `COc1ccc(/N=[N+](\[O-])c2ccccc2/[N+]([O-])=N/c2ccc(OC)cc2)cc1` was tested. Which Inhibition (Plasmodium falciparum [1]) did it give?
Answer: The Inhibition was 84%.

Question: And the Inhibition (Plasmodium falciparum [2])?
Answer: The Inhibition was 29%.

Question: And the Inhibition (HepG2)?
Answer: The Inhibition was 13%.

Question: With `CC(C)(CNCc1ccc(F)c(F)c1)c1nc(-c2ccnc(N)n2)c(-c2ccc(Cl)c(O)c2)[nH]1.Cl` as the molecule, how does the Inhibition (Plasmodium falciparum [1]) read?
Answer: Its Inhibition is 99%.

Question: What about the Inhibition (Plasmodium falciparum [2]) of the same molecule?
Answer: The Inhibition was 79%.

Question: What about the Inhibition (HepG2) of the same molecule?
Answer: The Inhibition was 41%.

Question: With `CCCCCCCCCCS(=O)(=O)N[C@H](COCc1cccc(Oc2ccccc2)c1)COP(=O)([O-])OC.[Li+]` as the molecule, how does the Inhibition (Plasmodium falciparum [1]) read?
Answer: Its Inhibition is 87%.

Question: What about the Inhibition (Plasmodium falciparum [2]) of the same molecule?
Answer: The Inhibition was 0%.

Question: What about the Inhibition (HepG2) of the same molecule?
Answer: The Inhibition was 0%.

Question: `Cc1cc(N[C@@H](Cc2ccccc2)C(=O)Nc2ccccc2)nc(NCCc2cccs2)n1.O=C(O)C(F)(F)F` was tested. Which Inhibition (Plasmodium falciparum [1]) did it give?
Answer: The Inhibition was 100%.

Question: And the Inhibition (Plasmodium falciparum [2])?
Answer: The Inhibition was 72%.

Question: What about the Inhibition (HepG2) of the same molecule?
Answer: The Inhibition was 0%.

Question: Which results are given for `O=C(Nc1ccc(-c2nc3ccccc3[nH]2)cc1)C1CCN(Cc2cccc(F)c2F)CC1`?
Answer: Inhibition (Plasmodium falciparum [1]): 97%; Inhibition (Plasmodium falciparum [2]): 51%; Inhibition (HepG2): 23%

Question: What does the source list for `CC(C)(C)c1cc(C(=O)N2CCN(c3ncnc4ccsc34)CC2)n(Cc2ccccc2)n1`?
Answer: Inhibition (Plasmodium falciparum [1]): 95%; Inhibition (Plasmodium falciparum [2]): 83%; Inhibition (HepG2): 2%

Question: Which results are given for `CCOC(=O)c1nc(-c2ccccc2)[nH]c1-n1nc(C)cc1C`?
Answer: Inhibition (Plasmodium falciparum [1]): 92%; Inhibition (Plasmodium falciparum [2]): 9%; Inhibition (HepG2): 7%

Question: With `CNC(=O)c1cnc(Nc2ccc(N3CCN(C)CC3)cc2)nc1Nc1cccc(OC)c1.O=C(O)C(F)(F)F` as the molecule, how does the Inhibition (Plasmodium falciparum [1]) read?
Answer: Its Inhibition is 100%.

Question: And the Inhibition (Plasmodium falciparum [2])?
Answer: Its Inhibition is 100%.

Question: And the Inhibition (HepG2)?
Answer: The Inhibition was 19%.

Question: Which results are given for `CC1CC(C)CN(CC(O)CNC(=O)Nc2ccc(Br)cc2)C1.O=C(O)C(F)(F)F` (stereo not given)?
Answer: Inhibition (Plasmodium falciparum [1]): 94%; Inhibition (Plasmodium falciparum [2]): 44%; Inhibition (HepG2): 13%

Question: Which results are given for `COc1ccc2nccc([C@@H](O)CN3CCC(NCc4nc5c(C#N)cccc5[nH]4)CC3)c2c1.O=C(O)C(=O)O`?
Answer: Inhibition (Plasmodium falciparum [1]): 96%; Inhibition (Plasmodium falciparum [2]): 9%; Inhibition (HepG2): 0%
